Among the data in the supplement of paper PMC10849652 are log2 fold change values, retold here.

The full data set covers some 7,900 targets. This sample favours those with a hit. About 0.6% of all pairs of compound and target were hits. A number with no mark means an inactive call.

Sequence of UniProt Q14194 (Q14194 whole entry, looked up): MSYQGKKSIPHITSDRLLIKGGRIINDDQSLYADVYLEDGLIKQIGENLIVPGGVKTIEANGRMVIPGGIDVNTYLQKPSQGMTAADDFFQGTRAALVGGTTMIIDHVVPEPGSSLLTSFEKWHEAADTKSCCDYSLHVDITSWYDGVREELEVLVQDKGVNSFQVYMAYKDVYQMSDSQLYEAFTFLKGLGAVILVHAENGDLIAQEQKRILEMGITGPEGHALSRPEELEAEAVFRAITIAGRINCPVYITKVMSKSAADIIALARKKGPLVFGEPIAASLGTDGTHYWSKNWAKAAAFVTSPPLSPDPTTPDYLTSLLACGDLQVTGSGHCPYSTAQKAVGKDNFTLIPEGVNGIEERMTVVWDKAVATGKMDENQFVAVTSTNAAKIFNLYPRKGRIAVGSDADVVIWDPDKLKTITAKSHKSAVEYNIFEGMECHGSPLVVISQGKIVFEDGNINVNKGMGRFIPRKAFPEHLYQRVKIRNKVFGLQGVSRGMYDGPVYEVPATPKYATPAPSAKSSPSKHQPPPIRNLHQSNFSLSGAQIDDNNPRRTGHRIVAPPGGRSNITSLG
Sequence of UniProt Q9Y3X0 (Q9Y3X0 whole entry, looked up): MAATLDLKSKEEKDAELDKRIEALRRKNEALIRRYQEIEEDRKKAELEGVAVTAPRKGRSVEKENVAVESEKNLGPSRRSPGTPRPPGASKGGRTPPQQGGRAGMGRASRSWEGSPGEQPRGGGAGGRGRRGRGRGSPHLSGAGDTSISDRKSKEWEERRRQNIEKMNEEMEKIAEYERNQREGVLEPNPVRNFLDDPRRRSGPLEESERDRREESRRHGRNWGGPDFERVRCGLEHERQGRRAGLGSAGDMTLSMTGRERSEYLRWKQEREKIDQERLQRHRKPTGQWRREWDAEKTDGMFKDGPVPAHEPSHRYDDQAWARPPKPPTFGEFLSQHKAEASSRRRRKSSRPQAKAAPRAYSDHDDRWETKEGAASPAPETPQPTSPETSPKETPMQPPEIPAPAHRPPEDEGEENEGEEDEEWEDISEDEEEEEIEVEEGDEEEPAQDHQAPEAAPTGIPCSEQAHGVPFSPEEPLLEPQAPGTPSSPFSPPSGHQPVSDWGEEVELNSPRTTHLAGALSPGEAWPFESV
Sequence of UniProt Q8N684 (Q8N684 whole entry, looked up): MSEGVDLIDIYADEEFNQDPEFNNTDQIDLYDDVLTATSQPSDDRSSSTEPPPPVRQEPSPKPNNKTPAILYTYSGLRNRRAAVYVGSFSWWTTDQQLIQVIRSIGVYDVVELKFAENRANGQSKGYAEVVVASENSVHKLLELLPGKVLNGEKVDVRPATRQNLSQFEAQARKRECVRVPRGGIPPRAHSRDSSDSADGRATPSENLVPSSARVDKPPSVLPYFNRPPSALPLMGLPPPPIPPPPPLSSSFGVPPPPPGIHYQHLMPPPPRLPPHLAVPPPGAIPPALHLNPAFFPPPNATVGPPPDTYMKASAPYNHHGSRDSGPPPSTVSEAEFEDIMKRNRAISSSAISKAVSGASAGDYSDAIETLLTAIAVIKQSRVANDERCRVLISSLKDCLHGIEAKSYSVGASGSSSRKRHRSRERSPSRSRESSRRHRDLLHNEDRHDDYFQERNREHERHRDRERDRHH
Sequence of UniProt P09497 (P09497 whole entry, looked up): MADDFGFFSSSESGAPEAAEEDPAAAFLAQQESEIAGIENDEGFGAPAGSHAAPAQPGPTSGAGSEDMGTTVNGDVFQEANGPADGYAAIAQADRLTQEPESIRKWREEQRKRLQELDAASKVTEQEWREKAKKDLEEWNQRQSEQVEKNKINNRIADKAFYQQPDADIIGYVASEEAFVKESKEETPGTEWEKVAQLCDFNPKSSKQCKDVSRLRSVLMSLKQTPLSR
Sequence of UniProt P08174 (P08174 whole entry, looked up): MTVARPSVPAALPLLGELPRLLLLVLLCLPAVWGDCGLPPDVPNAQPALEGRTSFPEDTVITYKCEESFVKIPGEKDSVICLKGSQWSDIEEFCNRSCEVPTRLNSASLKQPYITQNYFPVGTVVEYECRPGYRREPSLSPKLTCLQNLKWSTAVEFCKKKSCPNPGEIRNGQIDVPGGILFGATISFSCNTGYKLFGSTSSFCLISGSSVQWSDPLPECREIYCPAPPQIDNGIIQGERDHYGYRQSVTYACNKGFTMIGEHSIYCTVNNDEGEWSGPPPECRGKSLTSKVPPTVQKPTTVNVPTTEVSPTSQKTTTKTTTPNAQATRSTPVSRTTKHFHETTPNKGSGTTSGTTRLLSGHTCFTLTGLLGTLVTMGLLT
Sequence of UniProt Q96G23 (Q96G23 whole entry, looked up): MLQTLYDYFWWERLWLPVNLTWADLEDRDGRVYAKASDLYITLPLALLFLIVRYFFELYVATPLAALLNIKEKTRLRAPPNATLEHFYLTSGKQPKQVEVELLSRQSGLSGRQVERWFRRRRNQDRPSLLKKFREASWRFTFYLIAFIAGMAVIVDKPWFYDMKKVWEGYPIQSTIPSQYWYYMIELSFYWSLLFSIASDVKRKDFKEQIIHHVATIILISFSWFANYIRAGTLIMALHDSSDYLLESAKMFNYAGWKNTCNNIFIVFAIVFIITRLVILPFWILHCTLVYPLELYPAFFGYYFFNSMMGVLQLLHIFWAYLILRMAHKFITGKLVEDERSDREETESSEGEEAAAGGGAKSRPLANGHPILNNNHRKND
Sequence of UniProt O00748 (O00748 whole entry, looked up): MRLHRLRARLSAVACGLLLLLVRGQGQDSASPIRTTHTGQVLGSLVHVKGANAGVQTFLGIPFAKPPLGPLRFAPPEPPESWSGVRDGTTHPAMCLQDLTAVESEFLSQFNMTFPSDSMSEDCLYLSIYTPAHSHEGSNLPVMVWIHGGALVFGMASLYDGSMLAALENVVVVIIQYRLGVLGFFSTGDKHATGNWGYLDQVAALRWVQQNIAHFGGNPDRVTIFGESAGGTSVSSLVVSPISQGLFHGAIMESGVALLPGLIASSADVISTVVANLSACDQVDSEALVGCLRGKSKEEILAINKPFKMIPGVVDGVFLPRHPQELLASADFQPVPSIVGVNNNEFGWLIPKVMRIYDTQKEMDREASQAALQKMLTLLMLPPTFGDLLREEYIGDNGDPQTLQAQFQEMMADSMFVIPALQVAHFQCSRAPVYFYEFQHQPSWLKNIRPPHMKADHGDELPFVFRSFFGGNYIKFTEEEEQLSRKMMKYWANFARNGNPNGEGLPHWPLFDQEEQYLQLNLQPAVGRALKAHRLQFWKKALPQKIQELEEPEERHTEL
Sequence of UniProt Q6ZU80 (Q6ZU80 whole entry, looked up): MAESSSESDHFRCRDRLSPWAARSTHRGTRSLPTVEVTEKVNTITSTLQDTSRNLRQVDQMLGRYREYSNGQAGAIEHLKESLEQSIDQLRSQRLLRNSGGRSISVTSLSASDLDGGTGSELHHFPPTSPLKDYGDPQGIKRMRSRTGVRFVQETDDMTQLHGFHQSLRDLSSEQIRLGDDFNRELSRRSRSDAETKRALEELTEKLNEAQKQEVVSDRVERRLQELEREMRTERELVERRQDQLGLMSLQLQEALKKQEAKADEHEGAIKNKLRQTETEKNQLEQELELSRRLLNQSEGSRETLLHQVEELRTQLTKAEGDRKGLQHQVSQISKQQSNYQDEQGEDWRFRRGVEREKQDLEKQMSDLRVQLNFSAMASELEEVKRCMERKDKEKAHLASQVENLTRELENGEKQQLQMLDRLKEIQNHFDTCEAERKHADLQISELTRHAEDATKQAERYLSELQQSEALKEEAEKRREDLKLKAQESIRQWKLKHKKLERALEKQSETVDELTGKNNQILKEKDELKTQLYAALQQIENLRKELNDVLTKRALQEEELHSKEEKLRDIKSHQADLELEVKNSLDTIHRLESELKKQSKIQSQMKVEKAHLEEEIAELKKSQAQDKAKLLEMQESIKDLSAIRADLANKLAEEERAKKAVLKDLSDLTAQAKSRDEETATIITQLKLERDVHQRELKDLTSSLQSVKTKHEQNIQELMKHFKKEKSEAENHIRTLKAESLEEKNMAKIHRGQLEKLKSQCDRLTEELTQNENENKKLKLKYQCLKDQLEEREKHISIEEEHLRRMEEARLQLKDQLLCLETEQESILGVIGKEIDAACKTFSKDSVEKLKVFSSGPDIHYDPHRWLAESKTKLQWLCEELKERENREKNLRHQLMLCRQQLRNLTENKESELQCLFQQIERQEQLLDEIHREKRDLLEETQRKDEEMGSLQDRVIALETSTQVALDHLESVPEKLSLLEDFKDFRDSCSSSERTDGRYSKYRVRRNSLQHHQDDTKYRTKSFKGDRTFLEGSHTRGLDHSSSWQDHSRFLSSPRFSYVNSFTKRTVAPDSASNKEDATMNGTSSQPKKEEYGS
Sequence of UniProt Q70SY1 (Q70SY1 whole entry, looked up): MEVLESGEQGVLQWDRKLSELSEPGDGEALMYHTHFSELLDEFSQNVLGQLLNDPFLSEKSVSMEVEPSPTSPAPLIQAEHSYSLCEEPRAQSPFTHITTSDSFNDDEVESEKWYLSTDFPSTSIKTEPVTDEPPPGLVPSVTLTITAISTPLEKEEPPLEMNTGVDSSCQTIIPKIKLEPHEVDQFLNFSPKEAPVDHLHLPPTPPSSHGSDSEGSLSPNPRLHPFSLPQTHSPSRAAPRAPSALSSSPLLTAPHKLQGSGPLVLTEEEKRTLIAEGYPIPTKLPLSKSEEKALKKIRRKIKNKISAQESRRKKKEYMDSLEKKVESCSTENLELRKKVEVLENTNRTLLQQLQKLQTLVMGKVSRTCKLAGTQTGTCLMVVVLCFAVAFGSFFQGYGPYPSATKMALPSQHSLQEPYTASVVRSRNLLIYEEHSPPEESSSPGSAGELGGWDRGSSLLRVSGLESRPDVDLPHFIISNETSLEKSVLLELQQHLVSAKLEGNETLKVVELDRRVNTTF
Sequence of UniProt Q99627 (Q99627 whole entry, looked up): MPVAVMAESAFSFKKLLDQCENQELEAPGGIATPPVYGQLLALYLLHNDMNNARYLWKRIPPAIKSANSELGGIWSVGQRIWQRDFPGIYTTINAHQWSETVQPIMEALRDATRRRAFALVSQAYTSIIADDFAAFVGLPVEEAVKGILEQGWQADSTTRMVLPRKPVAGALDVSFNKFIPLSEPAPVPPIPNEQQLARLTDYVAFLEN

Compound in the first experiment: CC1=C2C(=CC=C1)N=C(N(C2=O)C3=CC=CC=C3C)CN4C=NC5=C(N=CN=C54)N
Nature of the experiment: log2 fold change, soluble protein after heating vs DMSO (PISA); higher = thermal stabilisation; K562 cells, 10 uM, 30 min; active = over 0.2 and 3.5 SD of the protein, either way, in both replicates (recomputed). Put shortly:
(§1)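 Thermal stability values are relative to control samples and come from duplicates. They are expressed as log2 fold changes. For measurement, K562 cells (2×10^6 cells/mL) received 10 μM compound for 30 min, and aliquots were heated for 3 min over 48°C-58°C, pooled, and extracted at 4°C in PBS with 0.5% NP-40. Soluble protein, the supernatant after 21,000xg for 90 min, was quantified by TMTpro 16plex LC-MS/MS with equalised channel sums.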
For the target CDC25B isoform 4 (UniProt P30305), the log2 fold change was 0.101.
On the same count and under the same terms, next, CES2 isoform 4 (UniProt O00748): 0.061.
Same read-out and setting: in the case of COA6 isoform 2 (UniProt Q5JTJ3) it was 0.038; in that of CDK11B (UniProt P21127), 0.137.
Still for that read-out and setting: next, CDKN1B (UniProt P46527): -0.036; COPS3 (UniProt Q9UNS2): 0; CAMK2G isoform 6 (UniProt Q13555): 0.044.
Regarding CCDC9 (UniProt Q9Y3X0), the log2 fold change is -0.118.
On the same count and under the same terms, in the case of CLASP2 isoform 3 (UniProt O75122) it was 0.091; in that of CREB3L2 (UniProt Q70SY1), 0.296.
Same read-out and setting: next, CLTB (UniProt P09497): -0.016; CDK5RAP1 (UniProt Q96SZ6): 0.149.
The same measure, in the same setting: in the case of CD55 isoform 7 (UniProt P08174) it was -0.009; in that of COX20 isoform 2 (UniProt Q5RI15), 0.
For the target COX15 (UniProt Q7KZN9), the log2 fold change was 0.036.
For the target CRMP1 isoform 2 (UniProt Q14194), the log2 fold change is -0.066.
CPSF6 isoform 2 (UniProt Q16630): the log2 fold change was 0.048.
On the same count and under the same terms, next, CCNDBP1 (UniProt O95273): 0.182; CEP128 (UniProt Q6ZU80): 0.216.
On the same count and under the same terms, next, C16orf58 (UniProt Q96GQ5): 0.088; CPSF7 isoform 3 (UniProt Q8N684): -0.012; CDK17 isoform 2 (UniProt Q00537): -0.049.
Still for that read-out and setting: next, CETN2 (UniProt P41208): -0.012.
In the case of CLPTM1L (UniProt G5E9Z2), the log2 fold change was -0.012.
The same measure, in the same setting: in the case of CCNC (UniProt P24863) it was 0.01; in that of CNN3 (UniProt Q15417), 0.079.
Still for that read-out and setting: in the case of COCH (UniProt O43405) it was -0.193; in that of CNOT4 isoform 9 (UniProt O95628), 0.147; in that of CDK1 (UniProt P06493), 0.003.
In the case of CDK4 (UniProt P11802), the log2 fold change was 0.119.
The same measure, in the same setting: next, CHCHD1 (UniProt Q96BP2): -0.031; COPS8 (UniProt Q99627): 0.039.
Still for that read-out and setting: next, CERS2 (UniProt Q96G23): -0.012.

Compound in another experiment: Cc1sc2c(c1C)C(c1ccc(Cl)cc1)=N[C@@H](CC(=O)OC(C)(C)C)c1nnc(C)n1-2
The description is as above. Summed up: as §1
Regarding CCDC167 (UniProt Q9P0B6), the log2 fold change was -0.124.
As for CES2 isoform 4 (UniProt O00748), the log2 fold change is 0.118.
As to CHST10 (UniProt O43529), the log2 fold change is -0.052.
The same measure, in the same setting: next, COA6 isoform 2 (UniProt Q5JTJ3): -0.06; CDK11B (UniProt P21127): -0.01; COPS3 (UniProt Q9UNS2): -0.007.
Still for that read-out and setting: in the case of CAMK2G isoform 6 (UniProt Q13555) it was 0.096; in that of CCDC9 (UniProt Q9Y3X0), 0.091.
Still for that read-out and setting: in the case of CLASP2 isoform 3 (UniProt O75122) it was -0.024.
With CREB3L2 (UniProt Q70SY1), the log2 fold change was -0.143.
As for CLTB (UniProt P09497), the log2 fold change is -0.01.
On to CDK5RAP1 (UniProt Q96SZ6), for which the log2 fold change is 0.028.
The same measure, in the same setting: next, CD55 isoform 7 (UniProt P08174): -0.066; COX20 isoform 2 (UniProt Q5RI15): -0.022.
Still for that read-out and setting: next, COX15 (UniProt Q7KZN9): -0.013; CRMP1 isoform 2 (UniProt Q14194): 0.002; CPSF6 isoform 2 (UniProt Q16630): 0.02.
On the same count and under the same terms, in the case of CCNDBP1 (UniProt O95273) it was 0.007; in that of CEP128 (UniProt Q6ZU80), 0.104; in that of C16orf58 (UniProt Q96GQ5), -0.042.
For CPSF7 isoform 3 (UniProt Q8N684), the log2 fold change is 0.017.
With CETN2 (UniProt P41208), the log2 fold change was 0.06.
Turning to CLPTM1L (UniProt G5E9Z2), the log2 fold change is -0.07.
Still for that read-out and setting: in the case of CNN3 (UniProt Q15417) it was 0.035; in that of COCH (UniProt O43405), 0.144; in that of CNOT4 isoform 9 (UniProt O95628), -0.067.
On the same count and under the same terms, next, CDK1 (UniProt P06493): 0.019; CHCHD1 (UniProt Q96BP2): 0.168.
The same measure, in the same setting: next, COPS8 (UniProt Q99627): -0.123; CERS2 (UniProt Q96G23): -0.036.

Compound in a further experiment: c1ccc([C@@H]2C[C@H]2NC2CCNCC2)cc1
The description is as above. Summed up:
as §1
Consider CCDC167 (UniProt Q9P0B6), for which the log2 fold change was 0.073.
Same read-out and setting: in the case of CDC25B isoform 4 (UniProt P30305) it was -0.024; in that of CES2 isoform 4 (UniProt O00748), -0.141.
Same read-out and setting: in the case of CHST10 (UniProt O43529) it was 0.044; in that of COA6 isoform 2 (UniProt Q5JTJ3), -0.015; in that of CDK11B (UniProt P21127), 0.059.
Still for that read-out and setting: in the case of CDKN1B (UniProt P46527) it was -0.004.
On to COPS3 (UniProt Q9UNS2), for which the log2 fold change is -0.005.
The same measure, in the same setting: next, CAMK2G isoform 6 (UniProt Q13555): -0.021; CCDC9 (UniProt Q9Y3X0): 0.041.
Still for that read-out and setting: next, CLASP2 isoform 3 (UniProt O75122): -0.014; CREB3L2 (UniProt Q70SY1): -0.247; CLTB (UniProt P09497): -0.02.
In the case of CDK5RAP1 (UniProt Q96SZ6), the log2 fold change is -0.023.
The same measure, in the same setting: in the case of CD55 isoform 7 (UniProt P08174) it was -0.049.
On the same count and under the same terms, next, COX20 isoform 2 (UniProt Q5RI15): 0.042; COX15 (UniProt Q7KZN9): -0.02; CRMP1 isoform 2 (UniProt Q14194): -0.006.
The same measure, in the same setting: next, CPSF6 isoform 2 (UniProt Q16630): -0.016; CCNDBP1 (UniProt O95273): 0.047; CEP128 (UniProt Q6ZU80): 0.041.
C16orf58 (UniProt Q96GQ5): the log2 fold change was 0.013.
On the same count and under the same terms, in the case of CPSF7 isoform 3 (UniProt Q8N684) it was -0.013; in that of CDK17 isoform 2 (UniProt Q00537), -0.083.
With CETN2 (UniProt P41208), the log2 fold change was 0.08.
In the case of CLPTM1L (UniProt G5E9Z2), the log2 fold change is -0.1.
On the same count and under the same terms, next, CCNC (UniProt P24863): -0.037; CNN3 (UniProt Q15417): 0.03.
Same read-out and setting: next, COCH (UniProt O43405): 0.006.
Same read-out and setting: next, CNOT4 isoform 9 (UniProt O95628): -0.055; CDK1 (UniProt P06493): 0.037.
CDK4 (UniProt P11802): the log2 fold change is -0.165.
CHCHD1 (UniProt Q96BP2): the log2 fold change was 0.021.
The same measure, in the same setting: in the case of COPS8 (UniProt Q99627) it was -0.014; in that of CERS2 (UniProt Q96G23), 0.048.
